Here are results for 63 compounds from the antibiotic and cytotoxicity screens of Wong et al. (2023).

About 3,300 (8.5%) of roughly 39,000 compounds were called active. The sample holds actives, similar compounds and a random draw of the others, so the mix is not that of the screen.

The test system of the assay is HepG2. The assay can be described thus: cytotoxicity call (relative viability < 0.9). To be noted: 10 µM.
Consider `Cc1ccc(S(=O)(=O)Nc2ccc3c(c2)C(=O)N([C@@H](C)CO)C[C@@H](C)[C@H](CN(C)C(=O)Nc2ccc(F)cc2)OCCCC[C@@H](C)O3)cc1`, for which the cytotoxicity call was “inactive”. The result for `Cc1noc(C)c1NC(=O)Nc1ccc2c(c1)C(=O)N([C@H](C)CO)C[C@@H](C)[C@H](CN(C)C(=O)Nc1ccccc1)OCCCC[C@@H](C)O2` reads “inactive”; that for `COCC(=O)Nc1ccc2c(c1)OC[C@@H](C)N(C(=O)Cc1ccccn1)C[C@H](C)[C@@H](OC)CN(C)C2=O`, “inactive”; that for `C=CCOC(=O)[C@@H]1[C@H]2C(=O)O[C@H](c3ccccc3)[C@H](c3ccccc3)N2[C@H](c2ccc(OCCOC(=O)[C@@H]3C[C@@H]4C(=O)N[C@@H](CCCCNC(C)=O)C(=O)N4[C@@H]3c3ccc(O)cc3)cc2)[C@@]12C(=O)Nc1ccccc12`, “inactive”. For `C[C@@H]1CN([C@@H](C)CO)C(=O)Cc2cc(NC(=O)Nc3cccc4ccccc34)ccc2O[C@H]1CN(C)Cc1ccc(-c2ccccc2)cc1`, the cytotoxicity call is “inactive”. With `C[C@@H]1CN([C@H](C)CO)C(=O)c2cccc(NC(=O)c3nc4ccccc4s3)c2O[C@@H]1CN(C)Cc1ccc(C(=O)Nc2ccccc2N)cc1` the entry was “inactive”. For `C[C@H]1CCCCO[C@H](CN(C)Cc2ccc(C(=O)O)cc2)[C@@H](C)CN([C@@H](C)CO)C(=O)c2cc(NS(=O)(=O)c3ccccc3)ccc2O1`, the cytotoxicity call is “inactive”. Regarding `C[C@H]1CN([C@@H](C)CO)C(=O)Cc2cc(NS(=O)(=O)c3ccc(F)cc3)ccc2O[C@H]1CN(C)Cc1ccc(Oc2ccccc2)cc1`, the cytotoxicity call was “active”.

As to `C[C@@H]1CCCCO[C@@H](CN(C)S(=O)(=O)c2ccc(F)cc2)[C@H](C)CN([C@H](C)CO)C(=O)c2cc(NC(=O)CCC(F)(F)F)ccc2O1`, the cytotoxicity call was “inactive”. Regarding `C[C@@H]1CN([C@@H](C)CO)C(=O)Cc2cc(NC(=O)Nc3ccc(C(F)(F)F)cc3)ccc2O[C@H]1CN(C)S(C)(=O)=O`, the cytotoxicity call was “inactive”. The result for `C[C@H](CO)N1C[C@H](C)[C@@H](CN(C)C(=O)Nc2ccc3c(c2)OCO3)Oc2c(NC(=O)C3CCOCC3)cccc2C1=O` reads “inactive”; that for `C[C@H]1CCCCO[C@H](CN(C)C(=O)Nc2ccc(C(F)(F)F)cc2)[C@@H](C)CN([C@@H](C)CO)C(=O)c2cc(NC(=O)c3ccccc3)ccc2O1`, “inactive”.

On to `C[C@H](CO)N1C[C@H](C)[C@@H](CN(C)S(=O)(=O)c2cn(C)cn2)Oc2cc(C#Cc3ccccc3)ccc2S1(=O)=O`, for which the cytotoxicity call was “inactive”.

For `COc1cc(OC)nc([C@@H](NC(=O)C2CCN(CCN3C(=O)c4ccccc4C3=O)CC2)c2ccc(F)cc2)n1`, the cytotoxicity call is “inactive”. With `C[C@@H](C(=O)N(C)C[C@H]1OCc2ccccc2-c2c(n(C)c3ccccc23)C(=O)N([C@@H](C)CO)C[C@@H]1C)c1ccccc1` the entry was “inactive”.

Consider `C[C@@H]1CN([C@H](C)CO)C(=O)c2cccc(NC(=O)NC3CCCCC3)c2O[C@@H]1CN(C)Cc1ccc(C(F)(F)F)cc1`, for which the cytotoxicity call is “active”. As to `C=CC(C1=CC(=O)C=CC1=O)c1ccccc1` (stereo not given), the cytotoxicity call was “active”. With `CC(C)(C)NC[C@@]1(CO)SC(N)=NC1=O`, the cytotoxicity call was “inactive”. The result for `C[C@@H]1CN([C@@H](C)CO)C(=O)Cc2cc(NC(=O)Nc3ccc(C(F)(F)F)cc3)ccc2O[C@H]1CN(C)C(=O)Nc1ccc2c(c1)OCO2` reads “inactive”; that for `COc1ccc(NC(=O)N(C)C[C@@H]2OCCCC[C@H](C)Oc3ccc(NC(=O)C4CCCCC4)cc3C(=O)N([C@@H](C)CO)C[C@@H]2C)cc1`, “inactive”; that for `NC(=O)NS(=O)(=O)c1ccc(N)cc1`, “inactive”.

Consider `Cc1noc(C)c1S(=O)(=O)Nc1ccc2c(c1)CC(=O)N([C@H](C)CO)C[C@@H](C)[C@H](CN(C)S(C)(=O)=O)O2`, for which the cytotoxicity call is “inactive”. With `C[C@@H]1CCCCO[C@@H](CN(C)Cc2ccccc2)[C@@H](C)CN([C@H](C)CO)C(=O)c2cc(NC(=O)Nc3ccc(C(F)(F)F)cc3)ccc2O1` the entry was “active”; with `C[C@@H]1CN([C@@H](C)CO)C(=O)c2cc(NC(=O)CCN3CCOCC3)ccc2O[C@@H]1CN(C)Cc1ccncc1`, “inactive”; with `CCN(CC)CCc1nc(-c2ccccc2)no1.O=C(O)CC(O)(CC(=O)O)C(=O)O`, “active”. With `C[C@@H]1CN([C@@H](C)CO)C(=O)c2cccc(NC(=O)NC3CCCCC3)c2O[C@@H]1CN(C)Cc1ccc(C(=O)Nc2ccccc2N)cc1` the entry was “inactive”; with `C=CCN(CC=C)S(=O)(=O)c1nnc[nH]1`, “inactive”.

As for `Cc1ccc(S(=O)(=O)N(C)C[C@H]2Oc3ccc(NS(=O)(=O)c4c(C)noc4C)cc3CC(=O)N([C@@H](C)CO)C[C@@H]2C)cc1`, the cytotoxicity call is “inactive”. On to `Nc1ccn([C@@H]2O[C@H](CO)[C@@H](O)[C@@H]2O)c(=O)n1`, for which the cytotoxicity call is “inactive”. On to `Cc1c(-c2c(-c3ccc(F)o3)sc3ncnc(O[C@H](Cc4ccccc4OCc4ccnn4CC(F)(F)F)C(=O)O)c23)ccc(OCCN2CCN(C)CC2)c1Cl`, for which the cytotoxicity call is “active”.

Turning to `Cn1c(=O)[nH]c(=O)c2[nH]cnc21`, the cytotoxicity call is “inactive”. The result for `C[C@@H]1CN([C@H](C)CO)C(=O)c2cccc(NC(=O)C3CCOCC3)c2O[C@H]1CN(C)S(=O)(=O)c1cccs1` reads “inactive”; that for `C[C@H]1CN([C@@H](C)CO)C(=O)CCCn2nncc2CO[C@@H]1CN(C)C(=O)CCCN(C)C`, “inactive”; that for `C[C@@H]1CN([C@@H](C)CO)C(=O)c2cc(NC(=O)Nc3ccccc3)ccc2O[C@@H](C)CCCCO[C@H]1CN(C)CC1CCCCC1`, “inactive”.

`Clc1ccc(C(Cn2ccnc2)OCc2c(Cl)cccc2Cl)c(Cl)c1.O=[N+]([O-])O` (stereo not given): the cytotoxicity call was “inactive”. The result for `C[C@@H]1CN([C@H](C)CO)C(=O)c2cc(C#Cc3ccccc3F)cnc2O[C@H]1CN(C)C(=O)Cc1ccncc1` reads “inactive”; that for `COc1ccc(NC(=O)N(C)C[C@@H]2OCCCC[C@@H](C)Oc3ccc(NC(=O)NC(C)C)cc3C(=O)N([C@@H](C)CO)C[C@H]2C)cc1`, “inactive”; that for `CC(C)NC(=O)Nc1ccc2c(c1)C(=O)N([C@H](C)CO)C[C@H](C)[C@H](CN(C)S(=O)(=O)c1cccs1)O2`, “inactive”. In the case of `C[C@@H]1CCCCO[C@@H](CN(C)Cc2ccc3c(c2)OCO3)[C@H](C)CN([C@H](C)CO)C(=O)c2cc(NC(=O)Nc3ccc(F)cc3)ccc2O1`, the cytotoxicity call is “active”. With `C[C@H](CO)N1C[C@H](C)[C@@H](CN(C)S(=O)(=O)c2cn(C)cn2)Oc2c(NS(=O)(=O)c3cccs3)cccc2C1=O` the entry was “active”. The result for `CNC[C@H]1Oc2ccc(NC(=O)Cn3cnnn3)cc2CC(=O)N([C@@H](C)CO)C[C@H]1C` reads “inactive”; that for `C[C@H]1CN([C@@H](C)CO)C(=O)Cc2cc(NS(C)(=O)=O)ccc2O[C@H]1CN(C)C(=O)Nc1ccccc1`, “inactive”; that for `NC(=O)CCN1C(=O)c2ccccc2C1=O`, “inactive”.

On to `C[C@@H]1CN([C@H](C)CO)C(=O)Cc2cc(NC(=O)CCN3CCOCC3)ccc2O[C@H]1CN(C)S(=O)(=O)c1ccccc1`, for which the cytotoxicity call was “inactive”. In the case of `C[C@@H]1CN([C@@H](C)CO)C(=O)Cc2cc(NC(=O)NC3CCCCC3)ccc2O[C@@H]1CN(C)Cc1ccc(Cl)c(Cl)c1`, the cytotoxicity call was “active”. As for `O=C([C@@H]1[C@@H](CO)[C@@H]2Cn3c(cccc3=O)[C@@H]2N1CC1CCCC1)N1CCOCC1`, the cytotoxicity call is “inactive”. `COC(=O)[C@H](Cc1ccc(-n2cc(-c3ccc(C(=O)NO)cc3)nn2)cc1)N1CC2=C[C@H]([C@@H](O)Cc3ccccc3)n3c(=O)n(C)c(=O)n3[C@@H]2[C@@H](C2CC2)O1`: the cytotoxicity call was “inactive”. The result for `C[C@@H]1CN([C@H](C)CO)C(=O)c2cccc(NC(=O)c3nc4ccccc4s3)c2O[C@@H]1CN(C)C(=O)Nc1cccc2ccccc12` reads “inactive”.

For `C=CC(=O)NCCN1CCCCC1`, the cytotoxicity call is “inactive”.

For the compound `Cc1noc(C)c1NC(=O)Nc1cccc2c1O[C@@H](CN(C)Cc1ccc(Oc3ccccc3)cc1)[C@H](C)CN([C@@H](C)CO)C2=O`, the cytotoxicity call was “inactive”. With `COc1ccc(S(=O)(=O)N(C)C[C@H]2OCCCC[C@H](C)Oc3ccc(NC(=O)Nc4ccc(C(F)(F)F)cc4)cc3C(=O)N([C@H](C)CO)C[C@@H]2C)cc1` the entry was “active”; with `C[C@H](CO)N1C[C@H](C)[C@H](CN(C)S(=O)(=O)c2ccc(Cl)cc2)OCCCC[C@H](C)Oc2ccc(NC(=O)Nc3cccc4ccccc34)cc2C1=O`, “inactive”; with `C[C@@H]1CN([C@@H](C)CO)C(=O)c2cccc(NC(=O)Nc3ccc(F)cc3)c2O[C@@H]1CN(C)Cc1ccc(C(=O)Nc2ccccc2N)cc1`, “active”. With `CCCNC(=O)Nc1ccc2c(c1)OC[C@H](C)N(C(=O)C1CCOCC1)C[C@H](C)[C@H](OC)CN(C)C2=O` the entry was “inactive”; with `COCC#Cc1ccc([C@@H]2[C@@H](CO)N3C(=O)CN(C(=O)c4cccnc4)C[C@H]23)cc1`, “inactive”. `COCC(=O)N1CC[C@]2(CC1)CN([C@H](CO)c1c2c2ccc(cc2n1C)OC)C(=O)Cc1ccccc1`: the cytotoxicity call was “active”.

In the case of `COc1ccc(S(=O)(=O)N(C)C[C@H]2Oc3ccc(NC(=O)c4ccncc4)cc3C(=O)N([C@@H](C)CO)C[C@@H]2C)cc1`, the cytotoxicity call was “inactive”. `C[C@@H]1CN([C@@H](C)CO)C(=O)c2cc(NC(=O)Nc3ccc(C(F)(F)F)cc3)ccc2O[C@@H](C)CCCCO[C@@H]1CN(C)C(=O)CCCN(C)C`: the cytotoxicity call is “inactive”. With `Cc1ccc(S(=O)(=O)Nc2ccc3c(c2)CC(=O)N([C@@H](C)CO)C[C@H](C)[C@@H](CN(C)S(=O)(=O)c2ccccc2)O3)cc1`, the cytotoxicity call was “inactive”.

For `O=C(C[C@@H]1CC[C@H]2[C@@H](COC[C@@H](O)CN2S(=O)(=O)c2cccc(Cl)c2)O1)NC1Cc2ccccc2C1`, the cytotoxicity call was “inactive”. The result for `Cc1noc(C)c1NC(=O)Nc1cccc2c1O[C@H](CN(C)C(=O)Nc1cccc3ccccc13)[C@H](C)CN([C@H](C)CO)C2=O` reads “inactive”. The result for `CC(C)NC(=O)N(C)C[C@H]1Oc2ccc(NC(=O)C3CCCCC3)cc2C(=O)N([C@@H](C)CO)C[C@@H]1C` reads “inactive”. For the compound `C[C@@H]1CCCCO[C@H](CN(C)CC2CCCCC2)[C@H](C)CN([C@H](C)CO)C(=O)c2cc(NS(=O)(=O)c3ccc(F)cc3)ccc2O1`, the cytotoxicity call is “inactive”.
